How the values were obtained:
Assay in all cases: log2 ratio of Biotin-Ahx-Ub-VS probe labelling (fragment/DMSO); higher = less target engagement (more negative = stronger competition), active = hit call of the paper (q ≤ 0.05, log2 ratio ≤ -1)
Conditions in all cases: compound concentration: 200 uM; treatment time: 3 h
[1] = target: T1, USP19 (UniProt O94966)
T1 sequence (whole entry): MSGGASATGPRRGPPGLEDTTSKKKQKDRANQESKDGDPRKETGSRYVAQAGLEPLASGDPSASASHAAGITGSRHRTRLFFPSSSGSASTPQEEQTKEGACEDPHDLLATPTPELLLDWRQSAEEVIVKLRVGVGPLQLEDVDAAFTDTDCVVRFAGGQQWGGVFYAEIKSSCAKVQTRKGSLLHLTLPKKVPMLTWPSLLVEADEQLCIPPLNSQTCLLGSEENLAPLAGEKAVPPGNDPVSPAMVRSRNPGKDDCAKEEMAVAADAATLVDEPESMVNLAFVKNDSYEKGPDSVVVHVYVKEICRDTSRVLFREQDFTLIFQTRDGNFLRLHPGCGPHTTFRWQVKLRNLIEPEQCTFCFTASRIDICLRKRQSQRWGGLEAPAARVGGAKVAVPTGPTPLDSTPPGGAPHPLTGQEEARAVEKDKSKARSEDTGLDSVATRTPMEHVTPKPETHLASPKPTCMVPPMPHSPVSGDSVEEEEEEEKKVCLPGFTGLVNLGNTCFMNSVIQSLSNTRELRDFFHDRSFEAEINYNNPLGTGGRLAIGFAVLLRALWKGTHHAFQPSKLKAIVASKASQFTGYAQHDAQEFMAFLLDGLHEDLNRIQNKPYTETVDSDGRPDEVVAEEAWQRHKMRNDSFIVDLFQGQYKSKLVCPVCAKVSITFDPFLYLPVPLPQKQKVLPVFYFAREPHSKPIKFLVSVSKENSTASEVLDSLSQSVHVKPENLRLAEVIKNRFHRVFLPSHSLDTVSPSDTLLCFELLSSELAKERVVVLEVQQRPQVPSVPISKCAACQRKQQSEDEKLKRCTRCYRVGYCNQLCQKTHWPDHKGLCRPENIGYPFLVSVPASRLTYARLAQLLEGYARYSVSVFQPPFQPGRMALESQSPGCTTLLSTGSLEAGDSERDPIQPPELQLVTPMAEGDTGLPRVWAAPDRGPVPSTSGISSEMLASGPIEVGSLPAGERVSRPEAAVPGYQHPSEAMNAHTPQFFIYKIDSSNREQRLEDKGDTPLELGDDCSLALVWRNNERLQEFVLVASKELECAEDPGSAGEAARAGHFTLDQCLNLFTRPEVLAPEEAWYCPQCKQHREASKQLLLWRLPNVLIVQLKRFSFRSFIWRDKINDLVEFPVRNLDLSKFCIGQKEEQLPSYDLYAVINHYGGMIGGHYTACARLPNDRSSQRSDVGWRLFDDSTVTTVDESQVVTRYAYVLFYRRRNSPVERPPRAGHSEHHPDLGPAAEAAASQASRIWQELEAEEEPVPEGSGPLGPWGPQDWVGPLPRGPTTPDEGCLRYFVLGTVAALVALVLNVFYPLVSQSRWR
Summary of the method: (§1)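 HEK293T lysate (495 µg per sample, in Tris/CHAPS/IGEPAL buffer with protease inhibitors) was exposed in triplicate for 3 h to fragment at 200 µM or to vehicle, then to Biotin-Ahx-Ub-VS at 0.5 µM final for 1 h. Labelled DUBs were enriched on NeutrAvidin, digested with LysC and trypsin, and analysed by diaPASEF LC-MS/MS. Spectronaut label-free quantities were normalised to the global median, and values are average log2 ratios of fragment over vehicle from an unpaired t-test. Only proteins with ≥2 unique peptides were used.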

[2] = target: T2, USP22 (UniProt Q9UPT9)
T2 sequence (whole entry): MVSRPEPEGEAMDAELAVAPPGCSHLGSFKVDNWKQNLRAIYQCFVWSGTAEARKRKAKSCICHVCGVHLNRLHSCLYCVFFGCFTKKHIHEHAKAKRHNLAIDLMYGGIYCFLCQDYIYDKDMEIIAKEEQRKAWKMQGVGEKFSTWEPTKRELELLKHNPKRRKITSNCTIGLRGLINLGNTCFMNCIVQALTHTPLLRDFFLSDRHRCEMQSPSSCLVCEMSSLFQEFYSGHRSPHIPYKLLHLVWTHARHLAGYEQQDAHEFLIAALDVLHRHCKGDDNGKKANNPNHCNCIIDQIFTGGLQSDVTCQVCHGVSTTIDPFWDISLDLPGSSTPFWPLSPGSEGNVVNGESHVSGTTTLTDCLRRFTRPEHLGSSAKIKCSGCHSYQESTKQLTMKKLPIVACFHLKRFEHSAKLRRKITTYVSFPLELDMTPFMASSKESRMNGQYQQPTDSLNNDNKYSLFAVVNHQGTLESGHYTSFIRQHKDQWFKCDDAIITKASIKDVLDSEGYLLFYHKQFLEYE
Summary of the method: as §1

[3] = target: USP24 (UniProt Q9UPU5)
Summary of the method: as §1

[4] = target: T3, USP25 (UniProt Q9UHP3)
T3 sequence (whole entry): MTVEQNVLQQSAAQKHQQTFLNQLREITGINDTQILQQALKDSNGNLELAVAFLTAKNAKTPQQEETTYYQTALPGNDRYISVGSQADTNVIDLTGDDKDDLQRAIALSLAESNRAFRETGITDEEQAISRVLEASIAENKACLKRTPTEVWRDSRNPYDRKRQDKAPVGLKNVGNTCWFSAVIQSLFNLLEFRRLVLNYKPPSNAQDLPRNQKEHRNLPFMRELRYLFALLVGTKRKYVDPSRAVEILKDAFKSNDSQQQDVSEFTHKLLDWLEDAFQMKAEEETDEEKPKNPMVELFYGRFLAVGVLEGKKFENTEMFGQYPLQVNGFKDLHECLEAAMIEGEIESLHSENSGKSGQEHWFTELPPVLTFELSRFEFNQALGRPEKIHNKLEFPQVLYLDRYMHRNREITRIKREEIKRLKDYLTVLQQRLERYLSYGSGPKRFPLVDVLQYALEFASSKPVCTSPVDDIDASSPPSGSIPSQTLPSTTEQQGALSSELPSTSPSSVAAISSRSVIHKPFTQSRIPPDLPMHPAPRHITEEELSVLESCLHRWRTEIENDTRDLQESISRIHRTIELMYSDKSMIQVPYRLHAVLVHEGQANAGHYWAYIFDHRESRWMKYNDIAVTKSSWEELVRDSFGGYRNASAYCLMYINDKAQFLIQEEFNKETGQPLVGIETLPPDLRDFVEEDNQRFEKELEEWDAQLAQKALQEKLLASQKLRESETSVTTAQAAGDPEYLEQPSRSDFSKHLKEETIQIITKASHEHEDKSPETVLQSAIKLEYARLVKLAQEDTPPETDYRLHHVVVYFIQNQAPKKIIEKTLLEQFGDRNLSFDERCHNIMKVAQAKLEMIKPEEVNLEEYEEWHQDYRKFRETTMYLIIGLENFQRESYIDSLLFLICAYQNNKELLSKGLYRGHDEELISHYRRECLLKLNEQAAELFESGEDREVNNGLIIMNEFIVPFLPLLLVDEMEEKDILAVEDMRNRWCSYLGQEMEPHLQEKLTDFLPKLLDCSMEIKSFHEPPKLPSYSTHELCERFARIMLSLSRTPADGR
Summary of the method: as §1

[5] = target: T4, USP28 (UniProt Q96RU2)
T4 sequence (whole entry): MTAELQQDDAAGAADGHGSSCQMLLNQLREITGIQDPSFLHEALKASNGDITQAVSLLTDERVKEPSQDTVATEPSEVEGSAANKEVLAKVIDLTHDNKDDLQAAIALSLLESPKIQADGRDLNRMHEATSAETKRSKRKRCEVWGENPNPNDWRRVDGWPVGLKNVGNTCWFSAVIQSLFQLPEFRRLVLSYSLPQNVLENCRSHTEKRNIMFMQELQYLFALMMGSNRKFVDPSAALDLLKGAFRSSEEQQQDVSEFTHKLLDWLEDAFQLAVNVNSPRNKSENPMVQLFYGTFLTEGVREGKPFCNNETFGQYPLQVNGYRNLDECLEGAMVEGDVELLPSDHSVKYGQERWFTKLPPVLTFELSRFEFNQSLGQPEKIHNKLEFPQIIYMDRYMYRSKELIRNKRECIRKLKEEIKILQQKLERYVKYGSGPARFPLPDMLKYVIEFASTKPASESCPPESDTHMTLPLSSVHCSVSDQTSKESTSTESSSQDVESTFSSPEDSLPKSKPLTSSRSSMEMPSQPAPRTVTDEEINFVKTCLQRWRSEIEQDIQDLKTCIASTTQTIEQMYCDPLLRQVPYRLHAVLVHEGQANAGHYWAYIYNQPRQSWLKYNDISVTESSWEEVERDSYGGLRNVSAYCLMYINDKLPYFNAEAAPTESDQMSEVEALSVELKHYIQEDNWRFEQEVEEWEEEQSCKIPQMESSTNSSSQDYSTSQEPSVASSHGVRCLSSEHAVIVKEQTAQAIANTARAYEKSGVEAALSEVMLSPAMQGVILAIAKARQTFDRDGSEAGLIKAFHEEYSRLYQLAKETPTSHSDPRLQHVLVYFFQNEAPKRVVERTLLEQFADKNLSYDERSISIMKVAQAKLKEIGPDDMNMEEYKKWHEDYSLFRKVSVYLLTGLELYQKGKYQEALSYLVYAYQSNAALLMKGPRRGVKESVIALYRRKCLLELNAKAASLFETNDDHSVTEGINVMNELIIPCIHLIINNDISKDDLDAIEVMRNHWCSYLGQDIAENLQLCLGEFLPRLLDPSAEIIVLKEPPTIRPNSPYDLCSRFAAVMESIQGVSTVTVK
Summary of the method: as §1

Measured: log2 ratio of Biotin-Ahx-Ub-VS probe labelling

USP24, sequence (Q9UPU5 whole entry): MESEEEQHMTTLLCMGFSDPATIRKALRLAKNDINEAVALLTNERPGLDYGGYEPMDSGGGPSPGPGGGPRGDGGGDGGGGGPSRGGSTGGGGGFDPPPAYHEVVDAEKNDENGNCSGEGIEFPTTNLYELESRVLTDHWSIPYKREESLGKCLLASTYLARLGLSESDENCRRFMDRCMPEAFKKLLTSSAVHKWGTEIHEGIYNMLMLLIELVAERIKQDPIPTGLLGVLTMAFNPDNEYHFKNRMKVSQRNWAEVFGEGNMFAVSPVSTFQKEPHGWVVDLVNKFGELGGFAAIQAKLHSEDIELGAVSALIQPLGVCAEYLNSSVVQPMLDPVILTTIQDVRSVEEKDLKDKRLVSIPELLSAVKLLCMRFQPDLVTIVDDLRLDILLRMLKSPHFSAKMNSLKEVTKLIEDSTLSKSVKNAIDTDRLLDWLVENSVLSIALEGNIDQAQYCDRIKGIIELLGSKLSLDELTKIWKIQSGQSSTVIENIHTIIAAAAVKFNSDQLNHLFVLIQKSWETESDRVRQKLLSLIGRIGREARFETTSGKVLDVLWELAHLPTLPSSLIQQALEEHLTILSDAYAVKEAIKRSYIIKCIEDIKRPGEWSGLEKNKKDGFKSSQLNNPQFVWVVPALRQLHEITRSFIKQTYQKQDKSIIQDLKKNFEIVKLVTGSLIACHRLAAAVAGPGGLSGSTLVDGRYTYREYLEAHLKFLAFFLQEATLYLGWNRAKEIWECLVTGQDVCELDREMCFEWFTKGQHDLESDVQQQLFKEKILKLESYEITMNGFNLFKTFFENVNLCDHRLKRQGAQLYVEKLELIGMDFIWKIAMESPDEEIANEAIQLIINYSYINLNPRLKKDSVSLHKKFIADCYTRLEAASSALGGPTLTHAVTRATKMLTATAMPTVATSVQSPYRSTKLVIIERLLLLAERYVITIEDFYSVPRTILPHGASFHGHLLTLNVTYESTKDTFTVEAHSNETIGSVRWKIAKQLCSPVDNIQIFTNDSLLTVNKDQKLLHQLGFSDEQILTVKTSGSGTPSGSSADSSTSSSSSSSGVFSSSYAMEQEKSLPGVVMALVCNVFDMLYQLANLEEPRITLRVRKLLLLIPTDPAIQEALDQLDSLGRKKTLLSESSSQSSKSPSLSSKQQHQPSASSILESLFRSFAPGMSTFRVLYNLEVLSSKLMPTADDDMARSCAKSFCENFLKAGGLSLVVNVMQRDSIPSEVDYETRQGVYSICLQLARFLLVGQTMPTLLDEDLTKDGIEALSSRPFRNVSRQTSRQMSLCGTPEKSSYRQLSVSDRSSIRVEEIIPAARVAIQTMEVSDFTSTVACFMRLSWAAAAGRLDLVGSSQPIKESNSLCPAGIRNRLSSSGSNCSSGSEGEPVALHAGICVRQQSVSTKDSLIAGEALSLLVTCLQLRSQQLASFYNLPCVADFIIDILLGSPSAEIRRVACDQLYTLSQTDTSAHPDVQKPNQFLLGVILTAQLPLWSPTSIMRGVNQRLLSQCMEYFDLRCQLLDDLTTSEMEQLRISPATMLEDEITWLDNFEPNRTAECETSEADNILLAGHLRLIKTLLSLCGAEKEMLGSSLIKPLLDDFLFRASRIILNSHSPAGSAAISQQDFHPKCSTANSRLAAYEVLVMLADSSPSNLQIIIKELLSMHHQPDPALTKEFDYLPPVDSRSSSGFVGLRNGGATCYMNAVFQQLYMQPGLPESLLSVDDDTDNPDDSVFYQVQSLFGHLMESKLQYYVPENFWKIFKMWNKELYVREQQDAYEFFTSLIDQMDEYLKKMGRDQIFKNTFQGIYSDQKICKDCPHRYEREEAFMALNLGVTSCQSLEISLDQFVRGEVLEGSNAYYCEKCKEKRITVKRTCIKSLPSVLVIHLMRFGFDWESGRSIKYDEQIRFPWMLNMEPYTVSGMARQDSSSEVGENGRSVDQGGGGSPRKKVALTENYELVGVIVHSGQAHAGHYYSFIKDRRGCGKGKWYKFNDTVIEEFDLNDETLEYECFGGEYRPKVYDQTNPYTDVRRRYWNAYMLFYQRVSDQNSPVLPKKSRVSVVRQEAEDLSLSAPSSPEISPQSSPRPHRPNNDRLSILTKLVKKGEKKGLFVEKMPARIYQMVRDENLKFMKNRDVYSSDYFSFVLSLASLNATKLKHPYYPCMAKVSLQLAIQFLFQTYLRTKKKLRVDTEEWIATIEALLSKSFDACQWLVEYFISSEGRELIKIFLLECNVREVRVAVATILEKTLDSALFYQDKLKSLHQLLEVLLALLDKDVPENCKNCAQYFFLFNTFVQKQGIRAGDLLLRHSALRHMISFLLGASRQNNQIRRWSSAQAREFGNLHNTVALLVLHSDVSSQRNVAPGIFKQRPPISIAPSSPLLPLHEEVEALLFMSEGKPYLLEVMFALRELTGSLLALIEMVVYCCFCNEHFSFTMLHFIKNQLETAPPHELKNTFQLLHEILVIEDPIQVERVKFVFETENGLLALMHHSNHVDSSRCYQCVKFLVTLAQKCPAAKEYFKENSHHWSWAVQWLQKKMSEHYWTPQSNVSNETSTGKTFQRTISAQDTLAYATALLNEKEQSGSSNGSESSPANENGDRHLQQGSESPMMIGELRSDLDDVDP

CC(NC(=O)CCl)c1ccc2[nH]ncc2c1 (stereo not given)
inactive: [1] -0.529 | [2] 0.0735 | [3] -0.886 | [4] -0.509 | [5] -0.901

— the supplement of paper PMC11732987, “Enantioselective OTUD7B fragment discovery through chemoproteomics screening and high-throughput optimisation” (Communications Chemistry, 2025)
